Experimental data reported in PubChem BioAssay (EPA / NIEHS).
Inconclusive results are not listed. The source made the active and inactive calls. Rule for the calls, unless noted: active = hit-call score of the fitted dose curve at least 0.9, where 1 is the maximum; inconclusive = response in the unintended direction; inactive = score below 0.9.

Columns and labels:
[1] = biological target: Oxysterols receptor LXR-beta (Homo sapiens) (UniProt P55055); experiment: ATG_LXRb_TRANS: Attagene TRANS-FACTORIAL HepG2 Assay for human Liver X Receptor beta (LXRb) (AID 2282981); details: HepG2 Attagene TRANS GAL4-LXRb reporter, mRNA
Oxysterols receptor LXR-beta (Homo sapiens), sequence (P55055 whole entry, looked up, the tested form may be a part): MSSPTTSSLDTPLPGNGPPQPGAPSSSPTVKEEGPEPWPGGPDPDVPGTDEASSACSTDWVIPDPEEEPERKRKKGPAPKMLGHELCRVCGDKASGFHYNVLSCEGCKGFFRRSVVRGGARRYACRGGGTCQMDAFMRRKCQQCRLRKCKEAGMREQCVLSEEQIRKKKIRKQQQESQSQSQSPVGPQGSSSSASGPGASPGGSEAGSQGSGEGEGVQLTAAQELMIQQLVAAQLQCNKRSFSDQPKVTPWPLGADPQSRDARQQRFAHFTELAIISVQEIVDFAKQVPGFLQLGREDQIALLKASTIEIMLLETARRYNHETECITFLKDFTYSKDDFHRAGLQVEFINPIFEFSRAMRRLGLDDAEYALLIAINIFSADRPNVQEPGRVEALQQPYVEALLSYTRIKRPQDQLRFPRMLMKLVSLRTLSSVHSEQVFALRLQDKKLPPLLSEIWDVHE
Summary of the method: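 In this TRANS format, exogenous chimeric NR-Gal4 protein activity, not endogenous factors, drives reporter expression in transfected human HepG2 cells. Exposure lasted 24 h; reporter mRNA was read by fluorescent capillary electrophoresis.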

[2] = biological target: Hepatocyte nuclear factor 4-alpha (Homo sapiens) (UniProt P41235); experiment: ATG_HNF4a_TRANS: Attagene TRANS-FACTORIAL HepG2 Assay for human Hepatocyte Nuclear Factor 4 alpha (HNF4a) (AID 2282982); details: HepG2 HNF4a transactivation reporter, mRNA readout
Hepatocyte nuclear factor 4-alpha (Homo sapiens), sequence (P41235 whole entry, looked up, the tested form may be a part): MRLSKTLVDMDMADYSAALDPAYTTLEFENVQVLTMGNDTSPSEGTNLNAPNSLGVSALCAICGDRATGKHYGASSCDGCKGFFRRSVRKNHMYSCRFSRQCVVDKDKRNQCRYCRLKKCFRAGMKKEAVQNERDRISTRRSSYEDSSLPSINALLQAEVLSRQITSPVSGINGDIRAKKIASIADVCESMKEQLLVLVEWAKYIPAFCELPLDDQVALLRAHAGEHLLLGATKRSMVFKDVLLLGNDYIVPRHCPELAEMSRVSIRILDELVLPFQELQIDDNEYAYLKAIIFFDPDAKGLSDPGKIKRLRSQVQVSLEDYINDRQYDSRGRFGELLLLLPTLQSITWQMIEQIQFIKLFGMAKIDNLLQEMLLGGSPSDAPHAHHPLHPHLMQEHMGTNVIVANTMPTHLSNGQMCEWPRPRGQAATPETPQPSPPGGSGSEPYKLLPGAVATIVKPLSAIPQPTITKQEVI
Summary of the method: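 Cells used were human HepG2, transiently carrying GAL4-UAS reporter units read out against exogenous NR-GAL4 chimeras. Reporter transcript levels after 24 h dosing were quantified by fluorescent RT-PCR and capillary electrophoresis.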

[3] = biological target: Nuclear receptor subfamily 4 group A member 2 (Homo sapiens) (UniProt P43354); experiment: ATG_NURR1_TRANS: Attagene TRANS-FACTORIAL HepG2 Assay for human Nuclear Receptor Related Protein 1 (NURR1) (AID 2282985); details: HepG2 Attagene TRANS reporter, mRNA readout
Nuclear receptor subfamily 4 group A member 2 (Homo sapiens), sequence (P43354 whole entry, looked up): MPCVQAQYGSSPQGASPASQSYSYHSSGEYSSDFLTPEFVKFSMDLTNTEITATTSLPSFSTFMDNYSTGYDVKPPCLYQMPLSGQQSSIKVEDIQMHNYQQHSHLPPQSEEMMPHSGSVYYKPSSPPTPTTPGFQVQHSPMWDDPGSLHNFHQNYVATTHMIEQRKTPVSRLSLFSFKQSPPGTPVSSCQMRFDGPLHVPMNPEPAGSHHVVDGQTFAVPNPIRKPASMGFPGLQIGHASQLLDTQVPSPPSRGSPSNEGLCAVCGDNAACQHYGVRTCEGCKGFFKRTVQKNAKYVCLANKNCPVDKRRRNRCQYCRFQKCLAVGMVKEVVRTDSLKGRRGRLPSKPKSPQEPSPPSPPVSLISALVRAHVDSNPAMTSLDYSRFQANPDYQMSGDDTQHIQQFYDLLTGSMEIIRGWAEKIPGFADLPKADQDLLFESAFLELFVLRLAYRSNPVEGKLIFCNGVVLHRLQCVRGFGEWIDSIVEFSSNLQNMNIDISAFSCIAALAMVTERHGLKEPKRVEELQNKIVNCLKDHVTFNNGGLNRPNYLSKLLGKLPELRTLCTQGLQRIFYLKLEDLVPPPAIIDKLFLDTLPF
Summary of the method: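 After 24 h chemical dosing, total RNA from transiently transfected HepG2 cells was reverse-transcribed and reporter cDNA PCR-amplified, FAM-labelled and analysed by capillary electrophoresis. Activity fitted in positive direction, DMSO as negative control.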

[4] = biological target: Retinoic acid receptor alpha (Homo sapiens) (UniProt P10276); experiment: ATG_DR5_RAR_CIS: Attagene CIS-FACTORIAL HepG2 Assay for human Retinoic Acid Receptor Alpha (RARE), DR5 submotif (AID 2282934; active = hit-call score of the fitted dose curve at least 0.9, where 1 is the maximum; inactive = score below 0.9); details: HepG2 Attagene cis-factorial RARE DR5 reporter, mRNA; actives raise or lower the signal
Retinoic acid receptor alpha (Homo sapiens), sequence (P10276 whole entry, looked up): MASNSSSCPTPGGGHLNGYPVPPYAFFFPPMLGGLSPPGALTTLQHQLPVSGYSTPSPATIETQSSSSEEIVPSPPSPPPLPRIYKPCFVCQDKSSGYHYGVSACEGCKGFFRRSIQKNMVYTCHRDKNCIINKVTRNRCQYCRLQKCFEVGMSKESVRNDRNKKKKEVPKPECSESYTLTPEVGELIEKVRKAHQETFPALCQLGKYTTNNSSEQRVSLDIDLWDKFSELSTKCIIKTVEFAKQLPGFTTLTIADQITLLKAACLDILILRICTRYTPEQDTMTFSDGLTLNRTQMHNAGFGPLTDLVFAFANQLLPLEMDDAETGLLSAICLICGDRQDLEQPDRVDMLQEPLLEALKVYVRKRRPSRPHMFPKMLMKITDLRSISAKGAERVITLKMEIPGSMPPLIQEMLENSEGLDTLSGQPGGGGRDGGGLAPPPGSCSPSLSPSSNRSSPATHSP
Summary of the method: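 Transfected HepG2 reporter cells are exposed to chemicals for 24 h. Then RNA is extracted and the DR5 element reporter transcript is measured by RT-PCR and capillary electrophoresis, with bidirectional curve fitting relative to DMSO.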

[5] = biological target: human Peroxisome Proliferator-activated Receptor delta (PPARd), PPARD (gene 5467) (UniProt Q03181); experiment: ATG_PPARd_TRANS: Attagene TRANS-FACTORIAL HepG2 Assay for human Peroxisome Proliferator-activated Receptor delta (PPARd) (AID 2283002)
human Peroxisome Proliferator-activated Receptor delta (PPARd), PPARD (gene 5467), sequence (Q03181 whole entry, looked up, the tested form may be a part): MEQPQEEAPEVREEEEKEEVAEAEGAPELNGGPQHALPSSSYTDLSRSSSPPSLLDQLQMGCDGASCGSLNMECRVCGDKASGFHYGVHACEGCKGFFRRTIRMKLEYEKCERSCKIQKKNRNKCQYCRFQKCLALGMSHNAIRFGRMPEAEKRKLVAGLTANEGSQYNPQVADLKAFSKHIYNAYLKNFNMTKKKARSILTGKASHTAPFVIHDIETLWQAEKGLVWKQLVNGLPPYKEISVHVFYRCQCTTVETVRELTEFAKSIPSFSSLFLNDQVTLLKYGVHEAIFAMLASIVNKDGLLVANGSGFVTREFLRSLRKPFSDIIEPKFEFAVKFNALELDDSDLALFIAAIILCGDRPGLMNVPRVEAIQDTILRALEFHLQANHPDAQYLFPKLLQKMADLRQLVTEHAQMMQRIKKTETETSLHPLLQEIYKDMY
Summary of the method: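 Measured quantity: GAL4-UAS reporter transcript induction in HepG2 after 24 h chemical dosing, with NR-Gal4 chimeras supplied by transient transfection. Detection by RT-PCR and capillary electrophoresis; upward fit against DMSO.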

[6] = biological target: human RAR-related Orphan Receptor gamma (RORg), RORC (gene 6097) (UniProt P51449); experiment: ATG_RORg_TRANS: Attagene TRANS-FACTORIAL HepG2 Assay for human RAR-related Orphan Receptor gamma (RORg) (AID 2283011)
human RAR-related Orphan Receptor gamma (RORg), RORC (gene 6097), sequence (P51449 whole entry, looked up, the tested form may be a part): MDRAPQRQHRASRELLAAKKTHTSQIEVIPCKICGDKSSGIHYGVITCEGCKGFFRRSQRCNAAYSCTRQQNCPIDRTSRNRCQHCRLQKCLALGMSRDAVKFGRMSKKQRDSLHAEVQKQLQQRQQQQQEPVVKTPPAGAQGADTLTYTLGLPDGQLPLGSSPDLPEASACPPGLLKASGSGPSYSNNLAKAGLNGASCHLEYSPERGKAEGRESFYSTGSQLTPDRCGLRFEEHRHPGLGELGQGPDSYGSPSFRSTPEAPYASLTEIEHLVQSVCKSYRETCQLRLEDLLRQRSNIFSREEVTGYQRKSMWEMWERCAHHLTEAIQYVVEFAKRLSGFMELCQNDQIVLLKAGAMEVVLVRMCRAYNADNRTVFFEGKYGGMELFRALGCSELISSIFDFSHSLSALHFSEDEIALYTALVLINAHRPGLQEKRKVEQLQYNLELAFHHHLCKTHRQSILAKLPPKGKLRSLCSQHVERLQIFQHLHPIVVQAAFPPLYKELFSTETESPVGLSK
Summary of the method: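 Readout: reporter transcript induction (RT-PCR, fluorescent primer extension, capillary electrophoresis) after 24 h compound exposure of transiently transfected HepG2 cells carrying a RORg-Gal4 chimera and GAL4-UAS reporters; DMSO served as baseline, with increasing signal fitted.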

[7] = biological target: human Vitamin D Receptor (VDR), VDR (gene 7421) (UniProt P11473); experiment: ATG_VDR_TRANS: Attagene TRANS-FACTORIAL HepG2 Assay for human Vitamin D Receptor (VDR) (AID 2283022)
human Vitamin D Receptor (VDR), VDR (gene 7421), sequence (P11473 whole entry, looked up, the tested form may be a part): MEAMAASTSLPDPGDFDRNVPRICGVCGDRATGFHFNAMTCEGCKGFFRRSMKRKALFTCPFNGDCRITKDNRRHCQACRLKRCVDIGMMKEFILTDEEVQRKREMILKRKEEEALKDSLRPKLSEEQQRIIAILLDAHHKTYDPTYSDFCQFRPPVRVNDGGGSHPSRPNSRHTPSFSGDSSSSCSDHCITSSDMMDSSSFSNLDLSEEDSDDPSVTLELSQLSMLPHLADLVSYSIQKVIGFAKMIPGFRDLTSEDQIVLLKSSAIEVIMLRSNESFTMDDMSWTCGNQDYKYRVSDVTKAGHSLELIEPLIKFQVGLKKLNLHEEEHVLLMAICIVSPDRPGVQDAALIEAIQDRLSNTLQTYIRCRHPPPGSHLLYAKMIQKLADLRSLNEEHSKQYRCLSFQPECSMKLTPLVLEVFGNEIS
Summary of the method: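 HepG2 cells were transiently transfected with multiple GAL4-UAS reporter units, so signal reflects exogenous chimeric receptor-Gal4 activity. After 24 h compound exposure, reporter mRNA was measured by RT-PCR, fluorescent labelling and capillary electrophoresis, fitted for gain of signal versus DMSO.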

[8] = ATG_GRE_CIS: Attagene CIS-FACTORIAL HepG2 Assay for human Glucocorticoid Response Elements (GRE) (AID 2282947; active = hit-call score of the fitted dose curve at least 0.9, where 1 is the maximum; inactive = score below 0.9); details: HepG2 GRE cis-reporter, Attagene multiplex mRNA; actives raise or lower the signal
Summary of the method: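 Following 24 h chemical exposure of transiently transfected HepG2 cells, total RNA was reverse-transcribed and reporter cDNA amplified, fluorescently labelled and sized by capillary electrophoresis. Signal gain or loss was fitted relative to DMSO vehicle.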

[9] = ATG_VDRE_CIS: Attagene CIS-FACTORIAL HepG2 Assay for human Vitamin D Receptor Element (VDRE) (AID 2282968; active = hit-call score of the fitted dose curve at least 0.9, where 1 is the maximum; inactive = score below 0.9); details: HepG2 VDRE cis-reporter transcription, actives raise or lower the signal
Summary of the method: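 RT-PCR/CE readout of reporter mRNA; HepG2, transient transfection, 24 h dosing; DMSO baseline; bidirectional analysis.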

[10] = biological target: Glucocorticoid receptor (Homo sapiens) (UniProt P04150); experiment: ATG_GR_TRANS: Attagene TRANS-FACTORIAL HepG2 Assay for human Glucocorticoid Receptor (GR) (AID 2282978); details: HepG2 Attagene TRANS GR reporter, mRNA transcription;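 note: activators score as hits since higher reporter transcript over DMSO is fitted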
Summary of the method: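 After 24 h incubation with test chemical, transfected HepG2 cells were lysed for RNA; reporter cDNA was amplified, FAM-labelled, HpaI-digested and sized on a capillary analyser. Signal gain relative to DMSO was scored.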

[11] = TOX21_p53_BLA_p2_viability: Viability Assessment in the Tox21 HCT-116 p53 Agonism Beta-lactamase Assay, Phase 2 (AID 2283591);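 note: compound exposure lasted 16 h at 37 °C; actives lower the ATP signal meaning cytotoxicity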
Summary of the method: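 HCT-116 p53-bla cells (4000/well) rested 5 h at 37C, then received compounds in DMSO (217-fold dilution) for 16 h at 37C, 5% CO2. After the CCF4 read, CellTiter-Glo was added; ATP luminescence was read after 30 min at room temperature.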

[12] = TOX21_p53_BLA_p3_viability: Viability Assessment in the Tox21 HCT-116 p53 Agonism Beta-lactamase Assay, Phase 3 (AID 2283593);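 note: cells exposed to compound for 16 h before reading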
Summary of the method: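 HCT-116 cells (4000/well) rested 5 h at 37C, then got DMSO compounds by pin tool (217-fold dilution) for 16 h at 37C, 5% CO2. After the bla read, CellTiter-Glo was added and luminescence read at 30 min, room temperature.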

[13] = TOX21_p53_BLA_p4_viability: Viability Assessment in the Tox21 HCT-116 p53 Agonism Beta-lactamase Assay, Phase 4 (AID 2283597);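 note: hits lower the luminescence signal meaning cytotoxicity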
Summary of the method: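 HCT116 p53-bla cells (4000/well) rested 5 h at 37C, then received compounds in DMSO (217-fold dilution) for 16 h at 37C, 5% CO2. CellTiter-Glo was added after the CCF4-AM read, and luminescence was read after 30 min at room temperature.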

[14] = biological target: Bile acid receptor (Homo sapiens) (UniProt Q96RI1); experiment: ATG_IR1_CIS: Attagene CIS-FACTORIAL HepG2 Assay for human Nuclear Receptor Subfamily 1 Group H Member 4 (NR1H4), IR1 submotif (AID 2282946; active = hit-call score of the fitted dose curve at least 0.9, where 1 is the maximum; inactive = score below 0.9); details: IR1 reporter transcription, actives raise or lower the signal
Bile acid receptor (Homo sapiens), sequence (Q96RI1 whole entry, looked up): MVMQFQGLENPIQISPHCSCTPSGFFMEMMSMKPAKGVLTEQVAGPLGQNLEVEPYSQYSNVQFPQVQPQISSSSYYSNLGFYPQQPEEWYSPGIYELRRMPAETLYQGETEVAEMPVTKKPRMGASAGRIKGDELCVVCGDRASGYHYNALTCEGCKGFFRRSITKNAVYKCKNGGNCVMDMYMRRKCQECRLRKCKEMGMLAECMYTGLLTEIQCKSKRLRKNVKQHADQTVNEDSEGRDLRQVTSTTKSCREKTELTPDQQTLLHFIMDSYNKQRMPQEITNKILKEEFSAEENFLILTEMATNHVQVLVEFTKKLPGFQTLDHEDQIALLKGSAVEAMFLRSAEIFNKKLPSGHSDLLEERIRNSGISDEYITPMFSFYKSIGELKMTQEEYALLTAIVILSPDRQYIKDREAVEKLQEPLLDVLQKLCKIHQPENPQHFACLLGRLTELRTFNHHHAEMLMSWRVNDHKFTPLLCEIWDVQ
Summary of the method: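 Transient MRTU transfection, HepG2; 24 h dosing; RNA → RT-PCR → 6-FAM primer extension → HpaI digest → capillary electrophoresis fluorescence. Gain/loss of signal fitted relative to DMSO.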

[15] = biological target: human RAR-related Orphan Receptor beta (RORb), RORB (gene 6096) (UniProt Q92753); experiment: ATG_RORb_TRANS: Attagene TRANS-FACTORIAL HepG2 Assay for human RAR-related Orphan Receptor beta (RORb) (AID 2283010)
human RAR-related Orphan Receptor beta (RORb), RORB (gene 6096), sequence (Q92753 whole entry, looked up, the tested form may be a part): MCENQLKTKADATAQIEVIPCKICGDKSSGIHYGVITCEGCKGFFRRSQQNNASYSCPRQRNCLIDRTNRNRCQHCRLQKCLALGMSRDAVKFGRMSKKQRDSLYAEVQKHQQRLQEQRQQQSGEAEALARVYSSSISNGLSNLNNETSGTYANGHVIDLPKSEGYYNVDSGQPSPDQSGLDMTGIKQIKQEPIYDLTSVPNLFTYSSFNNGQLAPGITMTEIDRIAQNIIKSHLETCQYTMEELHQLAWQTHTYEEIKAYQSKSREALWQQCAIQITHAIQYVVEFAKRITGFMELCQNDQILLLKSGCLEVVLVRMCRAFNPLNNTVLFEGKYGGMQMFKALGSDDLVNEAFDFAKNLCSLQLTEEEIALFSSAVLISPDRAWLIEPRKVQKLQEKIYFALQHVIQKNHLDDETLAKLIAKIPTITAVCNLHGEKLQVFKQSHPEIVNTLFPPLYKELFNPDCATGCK
Summary of the method: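 Readout is reporter-gene mRNA induction, detected as fluorescence after RT-PCR and capillary electrophoresis, fitted for gain of signal against DMSO controls. Transiently transfected HepG2 liver cells carrying GAL4-UAS reporter constructs were treated for 24 hours.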

[16] = ATG_M_19_TRANS: Attagene TRANS-FACTORIAL HepG2 Assay for M19 Transcription Factor (Internal Marker) (AID 2282974); details: HepG2 Attagene TRANS-FACTORIAL M19 internal marker reporter
Summary of the method: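 Transfected HepG2 (GAL4-UAS MRTUs), 24 h compound, TriZol RNA, DNase-treated RT, reporter PCR, FAM label, HpaI digest, CE fluorescence; gain vs DMSO.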

[17] = ATG_ERE_CIS: Attagene CIS-FACTORIAL HepG2 Assay for Estrogen Response Element (ERE) (AID 2282940; active = hit-call score of the fitted dose curve at least 0.9, where 1 is the maximum; inactive = score below 0.9); details: HepG2 ERE cis-reporter, Attagene RNA transcript; actives raise or lower the signal
Summary of the method: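 Human liver cells (HepG2) bearing transiently transfected, promoter-regulated reporter units were exposed 24 h. Reporter mRNA induction was detected by capillary electrophoresis of labelled RT-PCR products and fitted bidirectionally to DMSO.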

[18] = ATG_GAL4_TRANS: Attagene TRANS-FACTORIAL HepG2 Assay for GAL4 (Internal Marker) (AID 2282976); details: HepG2 Attagene TRANS GAL4 internal marker reporter
Summary of the method: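 HepG2 cells transiently transfected with multiplexed GAL4-UAS reporter constructs were dosed for 24 h. Reporter mRNA was measured by RT-PCR, 6-FAM primer extension, HpaI digestion and capillary electrophoresis, and gain of signal was fitted relative to DMSO.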

[19] = CCTE_Harrill_HTTr_Apoptosis_MCF7: CCTE's 6-hour Apoptosis Assessment for the High-Throughput Transcriptomics (HTTr) Platform, in MCF-7 cells cultured in DMEM + 10% fetal bovine serum, Harrill Lab (AID 2284011; active = hit-call score of the fitted dose curve at least 0.9, where 1 is the maximum; inactive = score below 0.9)
Summary of the method: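 MCF-7 cells in DMEM + 10% fetal bovine serum were exposed to chemicals for 6 hours over an eight-point dilution series. Caspase-3/7 activation was imaged by high content imaging with CellEvent Caspase 3/7 Green; bidirectional fitting used DMSO as baseline.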

Question: What does the source list for `NNc1ccccc1`?
Answer: outcome [1]: inactive; outcome [2]: inactive; outcome [3]: inactive

Question: Which outcome [4] does the source give for `CCC1CCC(=O)O1` (stereo not drawn) here?
Answer: The outcome was “inactive”.

Question: What about the outcome [2] of the same compound?
Answer: Its outcome is “inactive”.

Question: And the outcome [5]?
Answer: Its outcome is “inactive”.

Question: And the outcome [6]?
Answer: Its outcome is “inactive”.

Question: What about the outcome [7] of the same compound?
Answer: The outcome was “inactive”.

Question: Which outcome [4] does the source give for `O=[N+]([O-])c1cc([N+](=O)[O-])c2ccccc2c1` here?
Answer: Its outcome is “inactive”.

Question: And the outcome [8]?
Answer: Its outcome is “inactive”.

Question: And the outcome [9]?
Answer: The outcome was “inactive”.

Question: What about the outcome [10] of the same compound?
Answer: The outcome was “inactive”.

Question: And the outcome [1]?
Answer: Its outcome is “inactive”.

Question: What about the outcome [3] of the same compound?
Answer: The outcome was “inactive”.

Question: And the outcome [7]?
Answer: The outcome was “inactive”.

Question: What about the outcome [11] of the same compound?
Answer: The outcome was “inactive”.

Question: What about the outcome [12] of the same compound?
Answer: Its outcome is “inactive”.

Question: What about the outcome [13] of the same compound?
Answer: The outcome was “inactive”.

Question: With `O=[N+]([O-])C=Cc1ccccc1` as the compound, how does the AC50 [14] read?
Answer: Its AC50 is 46.8 µM (active).

Question: And the outcome [8]?
Answer: Its outcome is “inactive”.

Question: What about the AC50 [9] of the same compound?
Answer: The AC50 was 10.7 µM (active).

Question: What about the outcome [1] of the same compound?
Answer: Its outcome is “inactive”.

Question: And the AC50 [2]?
Answer: The AC50 was 47.5 µM (active).

Question: What about the outcome [15] of the same compound?
Answer: Its outcome is “inactive”.

Question: What about the outcome [6] of the same compound?
Answer: Its outcome is “inactive”.

Question: What about the outcome [7] of the same compound?
Answer: Its outcome is “inactive”.

Question: And the AC50 [11]?
Answer: The AC50 was 27.2 µM (active).

Question: What about the outcome [12] of the same compound?
Answer: Its outcome is “inactive”.

Question: Which outcome [4] does the source give for `CC=Cc1ccc2c(c1)OCO2` here?
Answer: The outcome was “inactive”.

Question: What about the outcome [9] of the same compound?
Answer: The outcome was “inactive”.

Question: And the outcome [16]?
Answer: Its outcome is “inactive”.

Question: And the outcome [1]?
Answer: The outcome was “inactive”.

Question: What about the outcome [2] of the same compound?
Answer: The outcome was “inactive”.

Question: And the outcome [3]?
Answer: Its outcome is “inactive”.

Question: What about the outcome [5] of the same compound?
Answer: The outcome was “inactive”.

Question: What about the outcome [15] of the same compound?
Answer: The outcome was “inactive”.

Question: What about the outcome [6] of the same compound?
Answer: Its outcome is “inactive”.

Question: And the outcome [7]?
Answer: Its outcome is “inactive”.

Question: What about the outcome [12] of the same compound?
Answer: The outcome was “inactive”.

Question: And the outcome [13]?
Answer: Its outcome is “inactive”.

Question: Which outcome [4] does the source give for `ClC1=C(Cl)[C@]2(Cl)[C@@H]3[C@@H](Cl)[C@H](Cl)C[C@@H]3[C@@]1(Cl)C2(Cl)Cl` here?
Answer: The outcome was “inactive”.

Question: And the outcome [17]?
Answer: Its outcome is “inactive”.

Question: What about the outcome [14] of the same compound?
Answer: The outcome was “inactive”.

Question: What about the outcome [8] of the same compound?
Answer: The outcome was “inactive”.

Question: What about the outcome [9] of the same compound?
Answer: Its outcome is “inactive”.

Question: And the outcome [16]?
Answer: The outcome was “inactive”.

Question: And the outcome [10]?
Answer: Its outcome is “inactive”.

Question: And the outcome [2]?
Answer: Its outcome is “inactive”.

Question: And the outcome [15]?
Answer: Its outcome is “inactive”.

Question: With `CC(=O)c1cc2c(cc1C)C(C)(C)C(C)CC2(C)C` (stereo not drawn) as the compound, how does the AC50 [14] read?
Answer: The AC50 was 179 µM (active).

Question: And the outcome [16]?
Answer: Its outcome is “inactive”.

Question: And the outcome [18]?
Answer: The outcome was “inactive”.

Question: And the outcome [1]?
Answer: The outcome was “inactive”.

Question: And the outcome [2]?
Answer: Its outcome is “inactive”.

Question: And the outcome [5]?
Answer: Its outcome is “inactive”.

Question: And the outcome [7]?
Answer: Its outcome is “inactive”.

Question: What about the outcome [11] of the same compound?
Answer: The outcome was “inactive”.

Question: What about the outcome [19] of the same compound?
Answer: The outcome was “inactive”.
